Compounds with a hit are over-represented: about 21% of the library has one in this group of screens.
ClpP mod – qHTS Assay for Activators of ClpP; purified B. subtilis ClpP, FRET peptide cleavage, 20 min; Potency, µM (doses to about 57.5 µM), inactives show at the highest dose activity change, negative = active; actives 1.9% (n = 340,000); AID 651965, 2013; active = well fitted falling curve with a large enough effect; inconclusive = small, poorly fitted or top-dose-only effect; inactive = no such curve, though single readings can be large or run the other way; also: potency is read from the fitted curve at half-maximal effect; the source files actives as falling curves though it sought activators and does not explain the sign; nearly all actives have a fitted effect of over 65% in size
Target sequence (P80244 whole entry, looked up): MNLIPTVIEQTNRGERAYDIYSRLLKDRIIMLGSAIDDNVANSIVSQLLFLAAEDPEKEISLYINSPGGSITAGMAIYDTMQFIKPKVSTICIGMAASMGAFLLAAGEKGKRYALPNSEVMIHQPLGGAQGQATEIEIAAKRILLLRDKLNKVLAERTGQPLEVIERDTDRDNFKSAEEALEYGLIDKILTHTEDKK
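ClpP 10 microg/mL final, pH 8 Tris/KCl buffer with BSA, glycerol, Tween-20; compound pinned in; FRET-FV substrate; RT 20 min; Ex320/Em430; ΔFRET vs ADEP 5.8 microM, DMSO, no enzyme.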
TDP1 cell CPT – DT40-hTDP1 cell growth loss with CPT; chicken DT40 Tdp1-/-;hTDP1 cells + 20 nM CPT, ATP luminescence, 48 h; Potency, µM (top dose mostly 46.2 µM), inactives show at the top dose activity change, negative = growth inhibition, actives largely listed as inhibitors; actives 12% (n = 420,000); AID 686979; also: potency is read from the fitted curve at half-maximal effect; % is scaled to controls: 0 for no effect and ±100 for the full control effect; nearly all actives have a fitted effect of over 55% in size
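Cell growth measured by CellTiter-Glo luminescence after a minimum 48 h, 37 C compound exposure with 20 nM CPT in Tdp1-knockout DT40 cells stably expressing hTDP1, seeded 400/well; qHTS titration format.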
DT40 TDP1 no CPT – qHTS for Inhibitors of human tyrosyl-DNA phosphodiesterase 1 (TDP1): qHTS in cells in absence of CPT; DT40 Tdp1-/- hTDP1 cells, no CPT, ATP luminescence, 48 h; Potency, µM (series often up to 46.2 µM), for inactives: at the highest dose activity change, negative = growth inhibition, actives largely listed as inhibitors; actives 15% (n = 420,000); also: potency is read from the fitted curve at half-maximal effect; % is scaled to controls: 0 for no effect and ±100 for the full control effect; nearly all actives have a fitted effect of over 55% in size
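Growth of hTDP1-complemented DT40 Tdp1-knockout cells is measured by ATP luminescence after at least 48 hr compound exposure at 37 °C, with DMSO substituting for the 20 nM CPT used in the parallel screen.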
IL1B secr inh – inhibitors of inflammasome signaling (IL-1 beta secretion); THP-1 LPS/ATP IL-1B secretion, AlphaLISA, 16 h; active compounds read low; activity change, % at 57.5 µM; actives 4.7% (n = 360,000); AID 743279; in the data active = activity change below about -50%; inconclusive = mostly about -30% to -49%; also: % is scaled to controls: 0 for no effect and ±100 for the full control effect
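THP-1 cells pretreated 1 hr with compounds (up to 57.5 uM final), then stimulated with LPS (250 ng/mL final) plus ATP (1.25 mM final); secreted IL-1B measured by AlphaLISA after 16 hr, decreased signal indicating inhibition.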
D3 ag – agonists of human D3 dopamine receptor; P35462; D3R DiscoveRx beta-arrestin cells, luminescence, 90 min; max activation, %; actives 0.58% (n = 410,000); in the data active = max activation above about 30%; also: 0% is about no effect
Target sequence (P35462 whole entry, looked up): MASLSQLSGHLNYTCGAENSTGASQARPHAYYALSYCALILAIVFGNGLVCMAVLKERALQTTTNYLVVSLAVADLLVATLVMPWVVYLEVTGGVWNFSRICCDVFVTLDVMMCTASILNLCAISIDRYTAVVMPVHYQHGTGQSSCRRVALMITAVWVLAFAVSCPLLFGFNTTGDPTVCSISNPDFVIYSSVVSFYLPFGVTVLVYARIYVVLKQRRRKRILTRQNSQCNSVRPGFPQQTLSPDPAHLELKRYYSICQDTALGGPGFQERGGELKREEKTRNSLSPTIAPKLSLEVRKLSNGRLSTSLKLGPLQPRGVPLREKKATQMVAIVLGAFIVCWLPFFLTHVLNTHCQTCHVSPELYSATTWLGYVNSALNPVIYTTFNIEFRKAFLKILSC
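Cells at 1500/well, incubated overnight, then treated with pinned compounds (dopamine as control) for 90 min at 37 degrees C. DiscoveRx reagent added for 30 - 60 minutes at room temperature; luminescence read.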
D3 antag – blocks the human D3 dopamine receptor; P35462; D3R cells, DiscoveRx beta-arrestin luminescence, antagonist mode; active compounds read low; max response, negative = inhibition, %; actives 2.5% (n = 360,000); in the data active = max response below about -50%; inconclusive = no clear call, values can overlap the other calls; also: % is scaled to controls: 0 for no effect and ±100 for the full control effect
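Cells plated overnight at 1500 cells/well, then exposed to library compounds with dopamine controls for 90 minutes at 37 degrees C. DiscoveRx reagent added for 30–60 minutes at room temperature; luminescence read, quantitative HTS format.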
Active calls of the source: *; ! = not confirmed by another sample; [ ] = dose if it differs, or a comment. Unless noted, calls follow the shape of the dose curve; as a rule, active = well fitted inhibition curve with a large enough effect; inconclusive = small, poorly fitted or top-dose-only effect; inactive = flat fitted curve, though single readings scatter.

Results for COc1ccc(NC(=O)C2CC(=O)N(CCc3ccc(Cl)cc3)C2)cc1 (stereo unspecified) ?
ClpP mod: 4%; TDP1 cell CPT: inconclusive; DT40 TDP1 no CPT: inconclusive; IL1B secr inh: -17; D3 ag: 2; D3 antag: 9

How did C[C@@H]1CN([C@@H](C)CO)S(=O)(=O)c2ccc(Br)cc2O[C@H]1CN(C)C(=O)Cc1cccnc1 do in these assays?
ClpP mod: 0%; TDP1 cell CPT: -1%; DT40 TDP1 no CPT: -3%; IL1B secr inh: 11; D3 ag: 5; D3 antag: 9

What do the screens show for `C=CC[C@H](CC(=O)N(CCO)Cc1ccccc1)C(=O)N[C@H](COC(=O)[C@@H](CC=C)Cc1ccc(F)cc1)C(C)(C)C`?
ClpP mod: 2%; TDP1 cell CPT: inconclusive; DT40 TDP1 no CPT: inconclusive; IL1B secr inh: -61*; D3 ag: -21; D3 antag: -13

How did Cn1c(=O)c(C(=O)CCl)c(N)n(CC2CC2)c1=O do in these assays?
ClpP mod: -1%; TDP1 cell CPT: 23µM*; DT40 TDP1 no CPT: 18µM*; IL1B secr inh: inconclusive; D3 ag: 35*; D3 antag: 0

Results for Cc1ccc(NC(=O)C(C)OC(=O)c2n[nH]c3ccccc23)cc1 (stereo unspecified) ?
ClpP mod: inconclusive; TDP1 cell CPT: -8%; DT40 TDP1 no CPT: -8%; IL1B secr inh: 6; D3 ag: -5; D3 antag: -14

Results for O=C(NNC(=O)c1ccc(NC(=O)c2ccccc2)cc1)c1ccc(F)cc1 ?
ClpP mod: -16%; TDP1 cell CPT: 30%; DT40 TDP1 no CPT: 11%; IL1B secr inh: 1; D3 ag: 3; D3 antag: -6

Results for O=C(c1ccccc1)N(c1ccccc1)c1ccccc1O ?
ClpP mod: 1%; TDP1 cell CPT: 15µM*; DT40 TDP1 no CPT: 16µM*; IL1B secr inh: 20; D3 ag: -11; D3 antag: -20

How did OCC1(CCOc2ccccc2)CCN(Cc2ccc(OC(F)F)cc2)CC1 do in these assays?
TDP1 cell CPT: 0%; DT40 TDP1 no CPT: inconclusive; IL1B secr inh: -91*; D3 ag: -20; D3 antag: inconclusive

How did Cc1ccc(-c2nnc(OCC3CCCO3)c3ccccc23)cc1 (stereo unspecified) do in these assays?
TDP1 cell CPT: inconclusive; DT40 TDP1 no CPT: 18µM*; IL1B secr inh: -66*; D3 ag: -2; D3 antag: 9

How did CC1(C)Cc2c(sc3c2c(=N)n(Cc2ccco2)c(=O)n3CC(=O)Nc2ccccc2)CO1 do in these assays?
ClpP mod: -7%; TDP1 cell CPT: inconclusive; DT40 TDP1 no CPT: inconclusive; IL1B secr inh: -51*; D3 ag: -4; D3 antag: 8

Results for Cc1noc(C)c1C(=O)N1CCC2(CCN(Cc3ccncc3)CC2)CC1 ?
TDP1 cell CPT: -12%; DT40 TDP1 no CPT: -14%

Results for CCNS(=O)(=O)c1ccc(CCC(=O)NCc2ccccn2)cc1 ?
ClpP mod: -3%; TDP1 cell CPT: 9%; DT40 TDP1 no CPT: 22%; IL1B secr inh: 0; D3 ag: 3; D3 antag: -4

How did COc1ccc(Nc2nc3cc(-c4ccsc4)sc3c(=O)n2C)cc1OC do in these assays?
ClpP mod: 1%; TDP1 cell CPT: 13µM*; DT40 TDP1 no CPT: inconclusive; IL1B secr inh: 14; D3 ag: 3; D3 antag: 27

What do the screens show for `CCOC(=O)c1c(C)oc2nc(C)nc(NCCc3ccc(OCC)c(OCC)c3)c12`?
ClpP mod: -1%; TDP1 cell CPT: inconclusive; DT40 TDP1 no CPT: 13µM*; D3 ag: 7

How did CCOC(=O)c1cc(-c2cccs2)nc2c1c(C)nn2-c1ccccn1 do in these assays?
TDP1 cell CPT: 15µM*; DT40 TDP1 no CPT: 15µM*; IL1B secr inh: -79*; D3 ag: -8; D3 antag: 4

What do the screens show for `CC(=O)N1CCCc2cc(S(=O)(=O)N3CCC(C(=O)NCc4ccccc4)CC3)ccc21`?
ClpP mod: 0%; TDP1 cell CPT: inconclusive; DT40 TDP1 no CPT: inconclusive; D3 ag: -3

What do the screens show for `O=C(Nc1ccncc1)c1ccc(Cl)c(S(=O)(=O)N2CCCC2)c1`?
TDP1 cell CPT: inconclusive; DT40 TDP1 no CPT: 26µM*; IL1B secr inh: 52; D3 ag: 5; D3 antag: 4

What do the screens show for `CN(C)CC(C)(C)CNC(=O)c1cnn(-c2nccc(-c3ccc4c(c3)OCO4)n2)c1-c1ccco1`?
TDP1 cell CPT: -20%[9.04 µM]; DT40 TDP1 no CPT: inconclusive

How did CCC(=O)Nc1ccc2c(c1)OC[C@@H](C)N(Cc1cccc(F)c1)C[C@@H](C)[C@@H](OC)CN(C)C2=O do in these assays?
ClpP mod: -2%; TDP1 cell CPT: inconclusive; DT40 TDP1 no CPT: 23µM*; IL1B secr inh: 4; D3 ag: 6; D3 antag: 4

Results for CC(=O)Nc1ccc(N2CCOCC2)c(Cl)c1 ?
ClpP mod: -1%; TDP1 cell CPT: -4%; DT40 TDP1 no CPT: 6%; IL1B secr inh: -12; D3 ag: 0; D3 antag: -11

Results for Cc1ccc(C23CC4CC(CC(C(=O)N5CCN(C)CC5)(C4)C2)C3)cc1 ?
ClpP mod: 0%; TDP1 cell CPT: inconclusive; DT40 TDP1 no CPT: inconclusive; IL1B secr inh: -26; D3 ag: -20; D3 antag: -55*

How did CC(=O)Nc1nc2ccc(Br)cc2s1 do in these assays?
ClpP mod: 2%; TDP1 cell CPT: 13µM*; DT40 TDP1 no CPT: inconclusive; IL1B secr inh: -18; D3 ag: -3; D3 antag: 0

Results for N#CC(C#N)=C(Nc1ccc(F)cc1)SCc1cccc(F)c1 ?
ClpP mod: -3%; TDP1 cell CPT: 2.6µM*; DT40 TDP1 no CPT: 2.6µM*; IL1B secr inh: inconclusive; D3 ag: 1; D3 antag: 3

Results for Cc1cc(C)c(NC(=O)Cn2c(=O)n(CC(=O)NCCc3ccccc3)c(=O)c3ccccc32)c(C)c1 ?
ClpP mod: 1%; TDP1 cell CPT: -9%; DT40 TDP1 no CPT: -4%; D3 ag: -3

Results for Cc1ccc(C)c2c(/C=C/c3ccc(N(C)C)cc3)ccnc12 ?
ClpP mod: 1%; TDP1 cell CPT: inconclusive; DT40 TDP1 no CPT: inconclusive

How did O=C(c1cc2c(F)cccc2s1)N1CCCC1 do in these assays?
TDP1 cell CPT: 6%; DT40 TDP1 no CPT: -2%; IL1B secr inh: -8; D3 ag: 3; D3 antag: 10

Compound activity: PubChem BioAssay, National Center for Advancing Translational Sciences (NCATS)
